The values that follow come from PubChem BioAssay AID602475 (National Center for Advancing Translational Sciences (NCATS), 2012).

Inconclusive results are not listed. A call without a number means that no potency is given here. The source made the active and inactive calls. The call rests on the fitted dose curve; in most records, active means well fitted inhibition curve with a large enough effect; inconclusive means small, poorly fitted or top-dose-only effect; inactive means no such curve, though single readings can be large or run the other way.

The target of this experiment is Luciferin 4-monooxygenase (Photinus pyralis) (UniProt P08659). Nature of the experiment: FLuc inhibitory activity for the follow-up compounds in a biochemical assay with an in-house formulation of detection reagent. The procedure, abridged:
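qHTS 12-point titration (~25uM–0.1nM) against 10 nM firefly luciferase; activity read as luminescence after adding in-house reagent containing 1mM D-luciferin, 450uM ATP, 500uM Coenzyme A and 300mM MgCl.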

Sequence of Luciferin 4-monooxygenase (Photinus pyralis) (P08659 whole entry, looked up): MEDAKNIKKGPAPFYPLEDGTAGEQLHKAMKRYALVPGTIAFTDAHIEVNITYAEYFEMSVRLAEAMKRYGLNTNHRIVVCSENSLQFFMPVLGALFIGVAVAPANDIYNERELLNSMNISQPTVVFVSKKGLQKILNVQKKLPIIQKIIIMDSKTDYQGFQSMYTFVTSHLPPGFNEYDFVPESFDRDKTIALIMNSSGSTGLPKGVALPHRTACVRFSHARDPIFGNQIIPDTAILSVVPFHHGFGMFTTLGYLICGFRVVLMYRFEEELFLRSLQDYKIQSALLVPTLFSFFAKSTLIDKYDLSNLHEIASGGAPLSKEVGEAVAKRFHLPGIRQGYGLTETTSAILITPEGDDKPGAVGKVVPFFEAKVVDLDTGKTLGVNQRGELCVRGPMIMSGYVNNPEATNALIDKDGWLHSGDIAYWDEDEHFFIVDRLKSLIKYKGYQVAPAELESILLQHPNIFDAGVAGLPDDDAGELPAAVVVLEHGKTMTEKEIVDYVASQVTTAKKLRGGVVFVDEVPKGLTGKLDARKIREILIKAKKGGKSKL

With `CC(=O)Oc1ccc(C(=O)Nc2ccccc2C(=O)Nc2ccc(C(=O)O)cc2)cc1`, the Potency result is “inactive”.
